Test [1] can be described thus: resazurin metabolic signal in HepG2 cells – cell-based, resazurin fluorescence, 24 h, PK04 Diversity Set, profiling panel (AID 1172). Further: test concentration not given here. The settings on record: HepG2 viability, higher = more signal.
A short description of test [2]: budding yeast growth changes without added modifier – OD600, strain BY4716, 24 h, basal condition, primary screen (AID 1173). As to conditions: S. cerevisiae BY4716 growth, OD600, 24 h; higher = more signal, called active from +8 up or from −8 down.
Test [3] in a line: viability profiling in MM1S myeloma cells – cell-based, resazurin fluorescence, basal, 24 h, PK04 Diversity Set, profiling panel (AID 1174). Further: test concentration not given here. As to conditions: higher = more signal, called active from +8 up or from −8 down. For orientation: Alamar Blue is a resazurin reagent that responds to reducing activity.
The target in test [4] is Dihydroorotate dehydrogenase (quinone), mitochondrial (Plasmodium falciparum (isolate 3D7)) (UniProt Q08210). Put plainly: inhibition of P. falciparum DHODH – biochemical, C-terminal His tag, absorbance 600 nm, primary screen (AID 1175).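 Further: recombinant parasite enzyme with a five histidine tag at its C terminus; test concentration not given here.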 As to conditions: PfDHODH enzyme, DCIP absorbance 600 nm; higher = more signal, called active from +8 up or from −8 down.
Chain of Dihydroorotate dehydrogenase (quinone), mitochondrial (Plasmodium falciparum (isolate 3D7)) (Q08210 whole entry, looked up): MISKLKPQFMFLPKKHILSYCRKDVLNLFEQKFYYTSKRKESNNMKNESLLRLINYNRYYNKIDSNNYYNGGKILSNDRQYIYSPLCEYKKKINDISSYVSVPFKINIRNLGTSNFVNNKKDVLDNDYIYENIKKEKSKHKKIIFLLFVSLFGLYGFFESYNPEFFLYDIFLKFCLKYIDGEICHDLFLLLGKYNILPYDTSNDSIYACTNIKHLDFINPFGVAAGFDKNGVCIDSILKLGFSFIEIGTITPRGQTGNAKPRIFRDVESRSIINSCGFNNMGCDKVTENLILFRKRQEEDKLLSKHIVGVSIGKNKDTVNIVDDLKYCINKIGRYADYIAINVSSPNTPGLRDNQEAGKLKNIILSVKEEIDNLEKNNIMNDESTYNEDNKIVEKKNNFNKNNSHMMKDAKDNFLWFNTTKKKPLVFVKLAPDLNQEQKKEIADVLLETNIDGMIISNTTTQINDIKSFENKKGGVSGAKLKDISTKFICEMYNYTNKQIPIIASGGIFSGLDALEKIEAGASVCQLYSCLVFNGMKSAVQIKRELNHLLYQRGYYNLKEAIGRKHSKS
Test [5] in a line: inhibition of PAO1 biofilm formation – strain PAO1, LB-PBS medium, absorbance 600 nm, primary screen (AID 1176). Further: test concentration not given here. The settings on record: P. aeruginosa PAO1 growth/biofilm, A600, 12 h; higher = more signal.
Test [6] in a line: growth modulation of vineyard yeast isolate – strain RM11-1a, OD600, basal, 24 h, primary screen (AID 1177).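 Further: cultures grown under basal conditions with no added stressor; test concentration not given here.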 As to conditions: S. cerevisiae RM11-1a growth, OD600, 24 h; higher = more signal, called active from +8 up or from −8 down.
Test [7] can be described thus: growth of efflux-deficient E. coli DRC39 – strain DRC39, OD650, 24 h, E. coli filamentation inducers, primary screen (AID 1178).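 Further: growth measured as culture turbidity by optical density at 650 nm; test concentration not given here.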 The settings on record: E. coli DRC39 acrAB, higher = more signal, called active from +8 up or from −8 down.
Test [8] can be described thus: growth of efflux-deficient E. coli DRC39 – strain DRC39, OD650, 48 h, E. coli filamentation inducers, primary screen (AID 1179).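 Further: screen aims at cell division blockers that make cells filament.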 As to conditions: E. coli DRC39 delta-acrAB growth, higher = more signal, called active from +8 up or from −8 down.
Test [9] can be described thus: viability profiling in RPMI8226 myeloma cells – cell-based, resazurin fluorescence, basal, 24 h, PK04 Diversity Set, profiling panel (AID 1180).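 Further: RPMI8826 multiple myeloma cell line at 5000 cells per well; test concentration not given here.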 The settings on record: higher = more signal.
In test [10] the target is E3 ubiquitin-protein ligase XIAP (Homo sapiens) (UniProt P98170). The test can be described thus: small molecules binding XIAP protein – biophysical, small-molecule microarray, fluorescence 635 nm, primary screen (AID 1181).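 Further: score merges 667 nm emission and signal to noise over triplicate slides.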 The settings on record: higher = more signal.
Chain of E3 ubiquitin-protein ligase XIAP (Homo sapiens) (P98170 whole entry, looked up): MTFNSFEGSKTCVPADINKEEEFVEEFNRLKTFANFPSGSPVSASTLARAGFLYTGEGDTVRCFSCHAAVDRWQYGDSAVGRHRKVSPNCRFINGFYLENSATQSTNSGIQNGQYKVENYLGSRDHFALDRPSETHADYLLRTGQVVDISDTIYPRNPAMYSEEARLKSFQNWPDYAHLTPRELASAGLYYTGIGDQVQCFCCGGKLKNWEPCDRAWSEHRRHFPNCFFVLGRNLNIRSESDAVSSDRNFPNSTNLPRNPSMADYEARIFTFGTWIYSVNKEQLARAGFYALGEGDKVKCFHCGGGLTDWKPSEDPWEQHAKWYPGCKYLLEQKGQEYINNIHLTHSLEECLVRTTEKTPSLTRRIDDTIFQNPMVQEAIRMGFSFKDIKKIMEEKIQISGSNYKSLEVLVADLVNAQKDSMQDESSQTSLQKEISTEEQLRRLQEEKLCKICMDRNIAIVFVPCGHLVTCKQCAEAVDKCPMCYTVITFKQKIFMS

Activity calls are given as the source filed them. Unless noted, how the calls were made is not given here.

Take `CCOC(=O)[C@H](Cc1ccccc1)NC(=O)CCC1CC(OC(=O)NCc2ccc3c(c2)OCO3)CC2(CCCC(COC(=O)NCc3ccccc3)O2)O1` (stereo not given in full): the z-score is 0.966 in [1]; -0.0513 (inactive) in [2]; 0.637 (inactive) in [3]; 0.0858 (inactive) in test [5]; 0.864 (inactive) in [6]; 0.703 (inactive) in [7]. The z-score in [8] is 1.22 (inactive); in test [9] it was 0.676. The composite z-score was 0.208 (inactive) in [4] and -0.0089 in test [10].
Consider `COCCCNC(=O)[C@]1(Cc2ccccc2)N=C(c2ccc(OCCCO)cc2)O[C@@H]1c1ccccc1`, for which the z-score was 0.754 in test [1]; -0.706 (inactive) in test [2]; 0.325 (inactive) in test [3]; 0.494 (inactive) in [5]; -0.499 (inactive) in [6]; 0.156 (inactive) in test [7]. Moreover, the z-score in [8] was -1.11 (inactive); in [9] it was 0.778. For the same molecule, the composite z-score in test [4] was -0.0882 (inactive); in test [10], -0.0118.
For `C=C(/C(=C/C[C@@H](OC(=O)c1ccncc1)c1ccc(OCCO)cc1)c1cnc2ccccc2c1)C(C)C`, the z-score was 0.384 in test [1]; -18.5 (active) in test [2]; -0.684 (inactive) in [3]; -0.235 (inactive) in test [5]; -22.1 (active) in [6]; 0.872 (inactive) in [7]. For the same molecule, the z-score in test [8] is 0.432 (inactive); in test [9], 0.206. In addition, the figures for the composite z-score in [4] and in [10] were -10.5 (active) and -0.0373, respectively.
Take `C=C(/C(=C/C[C@H](OC(=O)c1ccncc1)c1ccc(OCCO)cc1)c1cnc2ccccc2c1)C(C)C`: the z-score in test [1] is 0.145; in test [2], -0.753 (inactive); in test [3], -0.777 (inactive); in [5] it was 0.85 (inactive); in test [6] it was 0.0942 (inactive); in test [7], -1.05 (inactive). Moreover, the z-score in test [8] is -1.02 (inactive); in test [9], 0.0076. In addition, the composite z-score is -2.73 (inactive) in test [4] and 0.13 in [10].
For `CC(C)(C)N1CC=CC23O[C@@H]4C=CCCOC(=O)C4[C@H]2C(=O)N(CCCCCO)[C@@H]3C1=O` (stereo not given in full), the z-score in test [1] is -0.214; in test [2], -0.312 (inactive); in test [3] it was 0.287 (inactive); in test [5], -0.36 (inactive); in test [6], 0.449 (inactive); in test [7], 0.251 (inactive). The z-score in [8] was 0.762 (inactive); in [9] it was 0.384. Moreover, the composite z-score in [4] was -0.16 (inactive); in [10], 0.329.
As for `C=CCOC(=O)[C@H]1[C@@H]2C(=O)O[C@@H](c3ccccc3)[C@@H](c3ccccc3)N2[C@@H](c2ccc(OCCOC(=O)[C@H]3C[C@H]4C(=O)N5CCC[C@H]5C(=O)N4[C@H]3c3cccc(OCCO)c3)cc2)[C@]12C(=O)Nc1ccc(I)cc12`, the z-score is 0.187 in [1]; 0.0932 (inactive) in test [2]; -0.376 (inactive) in [3]; -0.102 (inactive) in [5]; -0.442 (inactive) in test [6]; -0.277 (inactive) in [7]. The z-score in [8] is -0.553 (inactive); in test [9], 0.0614. The composite z-score in test [4] was -15.3 (active); in test [10], 0.724.
`CC[C@@H](c1ccccc1)n1c(=O)n2n(c1=O)[C@H]1[C@H](O)[C@@H]3O[C@@H]3C(=NOCC(C)C)[C@H]1CC2`: the z-score in test [1] is -0.0871; in test [2], 0.747 (inactive); in [3] it was -0.349 (inactive); in test [5], -0.413 (inactive); in test [6] it was 0.49 (inactive); in test [7], 0.258 (inactive). The z-score was -1.31 (inactive) in test [8] and 0.0402 in [9]. For the same molecule, the composite z-score in test [4] was 0.777 (inactive); in [10], -0.0525.
For `O=C1C2=CC[C@H]3C(=O)N(Cc4ccc5c(c4)OCO5)C(=O)[C@H]3[C@H]2[C@H](O)[C@@H]2O[C@H]12`, the z-score in test [1] was -0.522; in test [2] it was -0.105 (inactive); in test [3] it was -0.677 (inactive); in test [5] it was 0.0578 (inactive); in [6], -0.491 (inactive); in test [7], 0.166 (inactive). Also, the z-score in test [8] was 0.0632 (inactive); in test [9], -1.49. The composite z-score in [4] is -0.907 (inactive); in [10] it was -0.381.
`O=C1[C@H]2[C@H]3[C@H](O)[C@H](O)CC(=NOCc4ccccc4)[C@H]3CC[C@H]2C(=O)N1c1ccc(F)cc1F`: the z-score in [1] is 1.15; in test [2], -1.51 (inactive); in [3], -0.254 (inactive); in test [5], 0.328 (inactive); in [6], -0.645 (inactive); in test [7], 0.586 (inactive). Moreover, the results for the z-score in [8] and in [9] were 0.535 (inactive) and 1.28, respectively. Moreover, the composite z-score is -0.738 (inactive) in test [4] and 0.104 in [10].
For `O=C(CS)NCCCCCNC(=O)[C@@H]1C[C@@H]2C(=O)N[C@@H](Cc3ccccc3)C(=O)N2[C@@H]1c1ccc(O)cc1`, the z-score was -0.204 in test [1]; -0.391 (inactive) in [2]; 0.0755 (inactive) in test [3]; -0.0338 (inactive) in test [5]; 0.349 (inactive) in test [6]; 0.411 (inactive) in [7]. The figures for the z-score in [8] and in test [9] were 0.904 (inactive) and 0.252, respectively. Also, the composite z-score in test [4] is 0.0126 (inactive); in test [10], -0.0282.
Take `COCCNC(=O)OCC1CCCC2(CC(OC(=O)NCCc3ccc(F)cc3)CC(CCC(=O)N[C@@H](C)C(=O)OC)O2)O1` (stereo not given in full): the z-score in test [1] was 0.864; in test [2] it was -0.183 (inactive); in [3] it was 0.899 (inactive); in test [5], 0.262 (inactive); in [6], 0.684 (inactive); in test [7], 0.963 (inactive). The results for the z-score in [8] and in test [9] were 1.16 (inactive) and 1.07, respectively. For the same molecule, the composite z-score was -0.0746 (inactive) in test [4] and -0.216 in test [10].
In the case of `CCCCc1nc2c(c3c1C[C@H](C)OC3)CN(CCC(C)C)CC2`, the z-score in test [1] was -0.165; in test [2] it was -2.07 (inactive); in test [3], 0.431 (inactive); in test [5] it was 0.332 (inactive); in test [6], -0.674 (inactive); in test [7] it was 0.56 (inactive). Further, the z-score in test [8] was -0.104 (inactive); in [9], 1.2. In addition, the figures for the composite z-score in [4] and in [10] were -0.847 (inactive) and 0.0133, respectively.
Consider `CO[C@@H]1COC(=O)[C@H](C)NC(=O)[C@@H](C)COC(=O)CCC[C@H]1C`, for which the z-score in test [1] was 0.868; in test [2], 0.0728 (inactive); in [3], -0.516 (inactive); in test [5], -0.892 (inactive); in test [6] it was 0.0233 (inactive); in test [7] it was 0.277 (inactive). For the same molecule, the z-score in test [8] was -0.297 (inactive); in test [9], -0.0734. The composite z-score is -0.926 (inactive) in test [4] and -0.153 in [10].

The values are drawn from PubChem BioAssay.
